# Laboratory results reported in PubChem BioAssay (EPA / NIEHS).
# Records with an inconclusive call do not appear. Active and inactive are the calls of the source. Rule for the calls: active = hit-call score of the fitted dose curve at least 0.9, where 1 is the maximum; inconclusive = response in the unintended direction; inactive = score below 0.9.
# Experiments:
# [1] = ACEA_AR_antagonist_AUC_viability: ACEA Biosciences xCELLigence Real-Time Cell Analysis on Androgen Receptor Antagonism for Viability (AID 2283776);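 note: area under impedance growth curve at 80 h after dosing as viability; hits lower the growth signal relative to DMSO meaning cytotoxicity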
# Outline: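 22Rv1 human prostate cancer cells were seeded on electrode plates, monitored overnight, then exposed to eight 1:4 dilutions from 100 uM final. Impedance-based growth kinetics at 80 h gave an AUC viability endpoint normalized to DMSO.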
# AR (gene 367) [2] = target: AR (gene 367) (UniProt P10275); assay: ACEA_AR_agonist_80hr: ACEA Biosciences xCELLigence Real-Time Cell Analysis on Androgen Receptor Agonism for Proliferation (AID 2283783);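 note: hits increase impedance growth signal above DMSO baseline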
# Outline: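 Androgen-driven proliferation in 22Rv1 cells is tracked as electrical impedance, taken 80 h after continuous exposure to compound (eight concentrations, 1:4 steps, maximum 100 uM final). Activity is fitted in the positive direction with DMSO as baseline.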
# AR (gene 367) [3] = target: AR (gene 367) (UniProt P10275); assay: ACEA_AR_antagonist_80hr: ACEA Biosciences xCELLigence Real-Time Cell Analysis on Androgen Receptor Antagonism for Proliferation (AID 2283787);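 note: hits lower the impedance growth signal relative to DMSO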
# Outline: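 Growth-kinetic antagonist readout in 22Rv1 cells, taken 80 h after continuous compound exposure. Activity fitted as signal loss relative to DMSO negative control.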
# [4] = ACEA_ER_AUC_viability: ACEA Biosciences xCELLigence Real-Time Cell Analysis on Estrogen Receptor Agonism for Viability (AID 2283782);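 note: continuous compound exposure with impedance area under curve over 80 h; hit means loss of impedance signal meaning reduced cell growth or viability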
# Outline: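 T-47D; phenol red-free RPMI1640 + 10% CS-FBS; 8 conc., 1:4 serial, max 100 uM final, ≤0.5% DMSO; n = 2; continuous exposure; impedance monitored to 80 h post-dose; AUC vs DMSO.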
# [5] = ACEA_AR_agonist_AUC_viability: ACEA Biosciences xCELLigence Real-Time Cell Analysis on Androgen Receptor Agonism for Viability (AID 2283775)
# Outline: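 Read-out is area under the impedance curve at 80 h post-dose in 22Rv1 cells, with DMSO as baseline and signal loss taken as reduced viability. Compounds ran in duplicate from 100 uM final.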
# [6] = tested on: zebrafish Estrogen Receptor (ESR2B), gene 317733; assay: ATG_zfER2b_XSP1: Attagene TRANS-FACTORIAL Multi-Species (XSP1) HepG2 Assay for zebrafish Estrogen Receptor (ESR2B) (AID 2283773)
# Outline: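 Gain-of-signal endpoint relative to DMSO: reporter transcript levels quantified by RT-PCR and capillary electrophoresis after 24 h compound exposure of HepG2 cells expressing a zebrafish ER2b-Gal4 chimera.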
# [7] = tested on: frog Estrogen Receptor (ESR2), gene 100174814; assay: ATG_frER2_XSP1: Attagene TRANS-FACTORIAL Multi-Species (XSP1) HepG2 Assay for frog Estrogen Receptor (ESR2) (AID 2283774)
# Outline: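 Transactivation of an exogenous receptor-Gal4 fusion is tracked in transfected HepG2 cells via induced reporter transcript levels. After 24 h treatment, RT-PCR with capillary electrophoresis quantifies signal gain over DMSO.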
# [8] = tested on: frog Estrogen Receptor (ESR1), gene 398734; assay: ATG_frER1_XSP1: Attagene TRANS-FACTORIAL Multi-Species (XSP1) HepG2 Assay for frog Estrogen Receptor (ESR1) (AID 2283777)
# Outline: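 Human hepatoma HepG2 cells carried transiently transfected multiplexed Gal4-driven reporters and were exposed to test chemicals for 24 hours. Transcripts were quantified by fluorescent RT-PCR with capillary electrophoresis, referenced to DMSO.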
# [9] = tested on: zebrafish Estrogen Receptor (ESR2A), gene 317734; assay: ATG_zfER2a_XSP1: Attagene TRANS-FACTORIAL Multi-Species (XSP1) HepG2 Assay for zebrafish Estrogen Receptor (ESR2A) (AID 2283778)
# Outline: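 Cells were transfected, dosed for 24 h, then total RNA was isolated. After oligo(dT) reverse transcription, reporter sequences were amplified, FAM-labelled by primer extension, digested with HpaI and sized by capillary electrophoresis; DMSO served as baseline.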
# [10] = target: chicken Estrogen Receptor (ESR1), ESR1 (gene 396099) (UniProt P06212); assay: ATG_chERa_XSP1: Attagene TRANS-FACTORIAL Multi-Species (XSP1) HepG2 Assay for chicken Estrogen Receptor (ESR1) (AID 2283779)
# Outline: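 Human liver HepG2, transient MRTU transfection (NR-Gal4 chimeras, GAL4-UAS reporters); 24 h compound exposure; 3 nM 6-alpha-fluorotestosterone in medium. Total RNA → RT-PCR → 6-FAM primer extension → HpaI → CE. Positive direction vs DMSO baseline.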
# [11] = target: Estrogen receptor (Homo sapiens) (UniProt P03372); assay: ATG_hERa_XSP1: Attagene TRANS-FACTORIAL Multi-Species (XSP1) HepG2 Assay for human Estrogen Receptor (ESR1) (AID 2283780)
# Outline: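 HepG2 cells transiently transfected with GAL4-UAS reporter units and chimeric NR-Gal4 constructs; 24 h after dosing, reporter mRNA quantified by RT-PCR and capillary electrophoresis. Medium contained 3 nM 6-alpha-fluorotestosterone; activity fitted as gain-of-signal versus DMSO.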
# [12] = tested on: turtle Estrogen Receptor (ESR1), gene 101933533; assay: ATG_trERa_XSP1: Attagene TRANS-FACTORIAL Multi-Species (XSP1) HepG2 Assay for turtle Estrogen Receptor (ESR1) (AID 2283781)
# Outline: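 Activity was taken as gain of reporter transcript over DMSO controls. HepG2 cells carrying GAL4-UAS-driven reporters were exposed for 24 h before RNA was extracted and reporter sequences were measured by fluorescence after capillary separation.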
# [13] = target: Estrogen receptor beta (Homo sapiens) (UniProt Q92731); assay: ATG_hERb_XSP1: Attagene TRANS-FACTORIAL Multi-Species (XSP1) HepG2 Assay for human Estrogen Receptor (ESR2) (AID 2283788)
# Outline: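 Measured endpoint is transcriptional gain of signal from a GAL4-UAS reporter controlled by chimeric ERβ in HepG2 liver cells. Exposure lasts 24 h alongside 3 nM 6-alpha-fluorotestosterone, with DMSO as negative control.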
# [14] = ATG_M_19_XSP1: Attagene TRANS-FACTORIAL Multi-Species (XSP1) HepG2 Assay for M19 Transcription Factor (Internal Marker) (AID 2283798)
# Outline: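 HepG2 cells transiently transfected with multiplexed GAL4-UAS reporter units, dosed 24 h with 3 nM 6-alpha-fluorotestosterone present for partial AR stimulation. Reporter mRNA measured by RT-PCR with capillary electrophoresis; gain-of-signal fitted relative to DMSO.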
# [15] = tested on: zebrafish Peroxisome Proliferator-activated Receptor gamma (PPARg), gene 557037; assay: ATG_zfPPARg_XSP1: Attagene TRANS-FACTORIAL Multi-Species (XSP1) HepG2 Assay for zebrafish Peroxisome Proliferator-activated Receptor gamma (PPARg) (AID 2283801)
# Outline: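 HepG2 cells transiently transfected with GAL4-UAS reporter units including a zebrafish PPARg–GAL4 chimera, dosed 24 h with 3 nM 6-alpha-fluorotestosterone present. Reporter mRNA quantified by RT-PCR, FAM labelling, HpaI digestion and capillary electrophoresis; induction versus DMSO.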
# [16] = target: Nuclear receptor subfamily 1 group I member 2 (Mus musculus) (UniProt O54915); assay: ATG_mPXR_XSP1: Attagene TRANS-FACTORIAL Multi-Species (XSP1) HepG2 Assay for mouse Pregnane X Receptor (PXR) (AID 2283803)
# Outline: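 Transiently transfected HepG2 cells expressing a receptor-Gal4 chimera drive a GAL4-UAS reporter; 3 nM 6-alpha-fluorotestosterone included. Reporter mRNA read 24 h post-dose by RT-PCR and capillary electrophoresis; gain of signal relative to DMSO.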
# [17] = tested on: turtle Thyroid Hormone Receptor, alpha (TRa), gene 101949057; assay: ATG_trTRa_XSP1: Attagene TRANS-FACTORIAL Multi-Species (XSP1) HepG2 Assay for turtle Thyroid Hormone Receptor, alpha (TRa) (AID 2283806)
# Outline: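 HepG2 cells transiently transfected with GAL4-UAS reporter units and chimeric receptor-Gal4 constructs, with 3 nM 6-alpha-fluorotestosterone present. Reporter mRNA was quantified 24 h after dosing by RT-PCR, 6-FAM labelling and capillary electrophoresis; gain of signal versus DMSO.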
# [18] = ATG_XTT_Cytotoxicity_XSP1: Cytotoxicity Assessment in the Attagene TRANS-FACTORIAL Multi-Species (XSP1) HepG2 Assay (AID 2283810)
# Outline: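 XTT viability readout taken at 24 hours post-dosing in HepG2 liver cells co-treated with 3 nM 6-alpha-fluorotestosterone. Signal loss relative to DMSO controls reflects cytotoxicity.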
# [19] = ATG_M_06_XSP2: Attagene TRANS-FACTORIAL Multi-Species (XSP2) HepG2 Assay for M06 Transcription Factor (Internal Marker) (AID 2283811);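 note: internal background marker reporter mRNA measured by RT-PCR and capillary electrophoresis; hits are increases in signal above the DMSO baseline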
# Outline: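 HepG2, multiplexed reporter transfection; 24 h dosing; AR stimulated with 3 nM 6-alpha-fluorotestosterone + 1.5 nM norgestrel; RNA → RT-PCR → 6-FAM primer extension → HpaI → CE. Positive direction vs DMSO.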
# [20] = tested on: turtle Estrogen Receptor (ERa), gene 101933533; assay: ATG_trERa_XSP2: Attagene TRANS-FACTORIAL Multi-Species (XSP2) HepG2 Assay for turtle Estrogen Receptor (ERa) (AID 2283812);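 note: human HepG2 liver cells transiently expressing turtle ERa-Gal4 chimeric receptor; actives raise reporter signal above DMSO so AC50 reflects agonist activity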
# Outline: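 HepG2 cells transiently transfected with GAL4-UAS reporter units expressing turtle ERa-Gal4 chimera. Reporter mRNA measured after 24 h dosing by RT-PCR, fluorescent labelling and capillary electrophoresis; gain of signal fitted versus DMSO.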
# Chain of AR (gene 367) (P10275 whole entry, looked up): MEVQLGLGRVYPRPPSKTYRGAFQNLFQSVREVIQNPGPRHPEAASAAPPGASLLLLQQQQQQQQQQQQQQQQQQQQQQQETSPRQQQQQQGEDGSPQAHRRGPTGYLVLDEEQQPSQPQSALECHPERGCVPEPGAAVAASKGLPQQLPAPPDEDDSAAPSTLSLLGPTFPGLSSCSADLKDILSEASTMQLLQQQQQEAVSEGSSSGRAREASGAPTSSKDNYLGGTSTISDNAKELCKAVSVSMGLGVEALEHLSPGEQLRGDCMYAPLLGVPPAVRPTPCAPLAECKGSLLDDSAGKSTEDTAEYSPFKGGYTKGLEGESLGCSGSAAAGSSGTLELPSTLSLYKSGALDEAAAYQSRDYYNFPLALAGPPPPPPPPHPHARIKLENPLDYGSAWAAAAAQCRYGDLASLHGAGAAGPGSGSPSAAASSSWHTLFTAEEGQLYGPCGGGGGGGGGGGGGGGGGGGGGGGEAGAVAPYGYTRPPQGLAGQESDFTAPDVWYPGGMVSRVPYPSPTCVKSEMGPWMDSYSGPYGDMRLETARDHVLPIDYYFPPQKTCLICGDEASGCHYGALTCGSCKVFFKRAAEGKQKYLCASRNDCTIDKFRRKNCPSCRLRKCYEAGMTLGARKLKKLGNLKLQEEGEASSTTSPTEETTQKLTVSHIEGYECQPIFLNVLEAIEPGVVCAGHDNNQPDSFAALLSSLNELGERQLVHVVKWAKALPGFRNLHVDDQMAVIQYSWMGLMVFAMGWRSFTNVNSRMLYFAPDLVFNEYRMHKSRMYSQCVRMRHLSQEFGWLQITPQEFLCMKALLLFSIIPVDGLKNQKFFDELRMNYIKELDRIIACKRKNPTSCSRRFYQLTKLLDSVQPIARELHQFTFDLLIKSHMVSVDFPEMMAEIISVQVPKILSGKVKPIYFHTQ
# Chain of chicken Estrogen Receptor (ESR1), ESR1 (gene 396099) (P06212 whole entry, looked up, the tested form may be a part): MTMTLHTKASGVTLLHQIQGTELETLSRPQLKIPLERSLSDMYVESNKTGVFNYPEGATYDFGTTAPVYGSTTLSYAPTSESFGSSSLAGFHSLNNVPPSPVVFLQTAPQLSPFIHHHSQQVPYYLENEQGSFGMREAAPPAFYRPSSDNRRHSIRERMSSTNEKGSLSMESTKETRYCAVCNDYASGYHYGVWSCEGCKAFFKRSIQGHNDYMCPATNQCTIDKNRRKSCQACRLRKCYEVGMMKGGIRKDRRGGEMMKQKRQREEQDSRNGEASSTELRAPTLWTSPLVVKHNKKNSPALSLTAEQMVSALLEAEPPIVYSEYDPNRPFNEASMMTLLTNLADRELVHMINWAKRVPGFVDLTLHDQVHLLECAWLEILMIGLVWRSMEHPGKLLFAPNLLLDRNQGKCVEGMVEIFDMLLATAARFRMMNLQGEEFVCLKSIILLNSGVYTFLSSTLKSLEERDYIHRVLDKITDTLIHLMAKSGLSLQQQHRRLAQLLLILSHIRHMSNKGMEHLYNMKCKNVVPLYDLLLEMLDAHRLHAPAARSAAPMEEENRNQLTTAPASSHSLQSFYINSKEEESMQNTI
# Chain of Estrogen receptor (Homo sapiens) (P03372 whole entry, looked up, the tested form may be a part): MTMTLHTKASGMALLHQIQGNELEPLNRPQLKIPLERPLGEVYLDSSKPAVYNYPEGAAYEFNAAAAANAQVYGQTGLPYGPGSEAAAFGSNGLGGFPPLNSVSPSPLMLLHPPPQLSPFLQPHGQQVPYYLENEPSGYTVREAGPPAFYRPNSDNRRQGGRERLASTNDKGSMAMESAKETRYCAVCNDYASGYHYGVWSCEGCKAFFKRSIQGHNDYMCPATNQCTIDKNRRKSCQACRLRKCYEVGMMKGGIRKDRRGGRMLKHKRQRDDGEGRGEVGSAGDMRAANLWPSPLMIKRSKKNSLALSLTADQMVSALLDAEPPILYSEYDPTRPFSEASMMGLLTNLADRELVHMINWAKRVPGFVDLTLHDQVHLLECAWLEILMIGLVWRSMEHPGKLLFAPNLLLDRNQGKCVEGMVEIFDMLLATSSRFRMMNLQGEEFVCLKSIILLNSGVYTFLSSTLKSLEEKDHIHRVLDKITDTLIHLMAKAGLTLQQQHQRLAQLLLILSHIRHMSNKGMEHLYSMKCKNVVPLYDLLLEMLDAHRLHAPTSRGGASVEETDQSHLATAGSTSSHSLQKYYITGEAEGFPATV
# Chain of Estrogen receptor beta (Homo sapiens) (Q92731 whole entry, looked up, the tested form may be a part): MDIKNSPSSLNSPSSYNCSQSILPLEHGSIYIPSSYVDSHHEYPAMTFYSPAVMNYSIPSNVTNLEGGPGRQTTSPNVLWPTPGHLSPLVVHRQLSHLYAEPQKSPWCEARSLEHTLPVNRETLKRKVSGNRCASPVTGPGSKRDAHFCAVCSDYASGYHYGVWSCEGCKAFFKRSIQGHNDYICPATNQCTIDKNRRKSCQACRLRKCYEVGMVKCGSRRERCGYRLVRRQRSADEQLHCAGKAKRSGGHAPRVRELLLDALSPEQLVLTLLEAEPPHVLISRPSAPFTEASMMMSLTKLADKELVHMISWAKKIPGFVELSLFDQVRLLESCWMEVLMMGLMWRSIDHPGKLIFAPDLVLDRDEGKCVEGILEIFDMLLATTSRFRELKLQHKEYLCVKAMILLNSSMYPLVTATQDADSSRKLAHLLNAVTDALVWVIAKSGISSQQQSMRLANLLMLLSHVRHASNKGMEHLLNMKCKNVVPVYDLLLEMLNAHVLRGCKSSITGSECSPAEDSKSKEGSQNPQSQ
# Chain of Nuclear receptor subfamily 1 group I member 2 (Mus musculus) (O54915 whole entry, looked up, the tested form may be a part): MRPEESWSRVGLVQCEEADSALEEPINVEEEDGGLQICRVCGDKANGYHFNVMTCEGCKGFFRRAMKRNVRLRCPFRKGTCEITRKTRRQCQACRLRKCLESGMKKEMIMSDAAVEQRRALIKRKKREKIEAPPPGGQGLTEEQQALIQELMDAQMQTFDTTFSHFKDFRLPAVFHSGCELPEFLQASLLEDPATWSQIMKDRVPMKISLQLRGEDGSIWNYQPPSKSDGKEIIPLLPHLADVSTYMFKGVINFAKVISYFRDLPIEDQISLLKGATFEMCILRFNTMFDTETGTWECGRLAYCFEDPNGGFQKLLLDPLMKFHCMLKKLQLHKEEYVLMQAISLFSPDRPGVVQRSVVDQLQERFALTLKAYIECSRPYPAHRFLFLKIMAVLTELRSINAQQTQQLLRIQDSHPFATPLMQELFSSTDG
smiles,measurement,setting,value
CN(C)Cc1ccccc1O,outcome,[1],inactive
same,outcome,AR (gene 367) [2],inactive
same,outcome,AR (gene 367) [3],inactive
Cc1cc(C)cc(O)c1,outcome,[1],inactive
C=CC(=O)OCC(F)(F)C(F)(F)C(F)(F)C(F)(F)C(F)(F)C(F)(F)C(F)(F)F,outcome,[4],inactive
O=S(=O)(O)c1ccc2ccccc2c1,outcome,[5],inactive
same,outcome,[1],inactive
same,outcome,[4],inactive
FC(F)(I)C(F)(F)C(F)(F)C(F)(F)I,AC50,[4],129 µM (active)
C(=C(c1ccccc1)c1ccccc1)c1ccccc1,AC50,[6],50.4 nM (active)
same,AC50,[7],24.9 nM (active)
same,outcome,[1],inactive
same,outcome,[8],inactive
same,outcome,[9],inactive
same,AC50,[10],198 nM (active)
same,AC50,[11],33.6 nM (active)
same,AC50,[12],20.8 nM (active)
same,AC50,[4],87.1 µM (active)
same,AC50,[13],17 nM (active)
same,outcome,[14],inactive
same,outcome,[15],inactive
same,outcome,[16],inactive
same,outcome,[17],inactive
same,outcome,[18],inactive
same,outcome,[19],inactive
same,AC50,[20],39.9 nM (active)
CCCCC(CC)COP(=O)(O)OCC(CC)CCCC (stereo not given),outcome,[1],inactive
same,AC50,[4],79.2 µM (active)
CC(C)c1ccccc1N,AC50,[4],50 µM (active)
CC(Cc1ccc(O)c(O)c1)C(C)Cc1ccc(O)c(O)c1 (stereo not given),outcome,[5],inactive
same,outcome,[1],inactive
same,AC50,[4],27.6 µM (active)
OCC(F)(F)C(F)(F)C(F)(F)F,outcome,[4],inactive
O=C(OCCOCCOCCOC(=O)c1ccccc1)c1ccccc1,AC50,[1],195 nM (active)
same,outcome,[4],inactive
same,outcome,[19],inactive
same,outcome,[20],inactive
FC(F)(F)C(F)(F)C(F)(F)C(F)(F)C(F)(F)C(F)(F)CCS,outcome,[4],inactive
CC(CCl)OP(=O)(OC(C)CCl)OC(C)CCl (stereo not given),outcome,[5],inactive
same,outcome,[1],inactive
CC/C=C\CCOC(=O)c1ccccc1,AC50,[4],76.7 µM (active)
OCC(F)(F)C(F)(F)C(F)(F)C(F)F,outcome,[4],inactive
CCCCOCCOCCOC(=O)CCCCC(=O)OCCOCCOCCCC,outcome,[4],inactive
c1ccc(-c2ccccc2-c2ccccc2)cc1,AC50,[4],78.7 µM (active)
OCC(F)(F)C(F)(F)C(F)(F)C(F)(F)C(F)(F)C(F)F,outcome,[4],inactive
Cc1ccc(S(=O)(=O)OCC(F)(F)C(F)(F)C(F)(F)C(F)(F)C(F)(F)C(F)F)cc1,AC50,[4],0.00308 µM (active)
CCCCCC=O,outcome,[4],inactive
O[Si](c1ccccc1)(c1ccccc1)c1ccccc1,AC50,[4],196 µM (active)
FC(F)(F)C(F)(F)CNCC(F)(F)C(F)(F)F,outcome,[4],inactive
Nc1ccc([N+](=O)[O-])cc1O,outcome,[4],inactive
